Data on 40 compounds can be found in PubChem BioAssay (NCATS).

Inconclusive results are not listed. Activity calls are given as the source filed them. Calls come from the whole dose curve; as a rule, active = well fitted inhibition curve with a large enough effect; inconclusive = small, poorly fitted or top-dose-only effect; inactive = no such curve, though single readings can be large or run the other way.
Potency is the fitted concentration of half-maximal effect.

A short description of the assay: BET inhibitor-based combinations targeting novel dependencies in MECOM-rearranged (r) AML: MV-4-11 cell line (AID 2202233). Note: nearly all actives have a fitted effect of over 45% in size. The conditions noted are these: MV-4-11 AML viability, CellTiter-Glo luminescence, 48 h; series mostly up to 46 µM; viability, % of control: at the top concentration. From the text:
Ecotropic viral insertion site 1 (EVI1) is located on chromosome 3q26.2 as part of the MECOM (MDS and EVI1 complex) locus. Under normal hematopoiesis, EVI1 is a regulator of hematopoietic stem cell maintenance and self-renewal and EVI1 levels decrease as the cells differentiate. In approximately 5-10% of de novo acute myeloid leukemia (AML) EVI1 is aberrantly expressed, including Chromosomal inv(3)(q21;q26.2) or t(3;3)(q21;q26.2) alterations (MECOM-r) that account for about 50% of AML with EVI1 overexpression 31. AMLs with high levels of EVI1 have a poor prognosis and an overall survival time averaging between 10-14 months. EVI1 overexpression confers resistance in leukemia cells, highlighting the need to develop new targeted therapies for EVI1 overexpressing AMLs. Here, we performed an unbiased chemical drug screening by evaluating the single agent activity of a collection of 2,480 oncology-focused, approved and investigational drugs (NCATS Mechanism Interrogation Plates, MIPE v5.0) against a panel of seven AML cell lines. These included four MECOM-r cell-lines (AML-191, AML-194, UCSD-AML1 and HNT-34) and three non-MECOM-r AMLs (MV4-11, OCI-AML3 and SET-2). Exploiting the mechanistic redundancy built in the library, we identified target-level sensitivities in MECOM-r AML cells and relative activity as compared to other AML subtypes.
A collection of 2480 mechanistically annotated dugs (MIPE v5.0) was used to screen four 3q26.2 rearranged AML cell lines and three non-3q26.2 rearranged AML cell lines. This library purposely exploits redundancy by including multiple inhibitors of key onco-targets, while simultaneously encompassing mechanistic diversity, targeting more than 800 distinct mechanisms of action. Briefly, cells were seeded in 5 uL of growth media using a Multidrop Combi dispenser into 1536 well white polystyrene tissue culture treated plates (Corning) at a density of 500cells/well. For each cell-line, for each of the 2480 drugs in MIPE v5.0 library, an 11-point dose curve was generated via a 1536 pin-tool. Plates were incubated for 48 hr at standard incubator conditions, covered by a stainless steel gasketed lid to prevent evaporation. Cell viability was determined by luminescence based, Cell Titer Glo assay (Promega). In detail, 3 uL of Cell Titer Glo were added to each well and plates were incubated at room temperature for 15 min with a stainless-steel lid in place. Luminescence readings were taken using a Viewlux (PerkinElmer) with a 2 s exposure time per plate. Compound dose-response curves were normalized to DMSO and empty well controls on each plate. Quantitative drug activity data from dose-response curves was determined utilizing area Under the Curve (AUC) and Z-transformed AUC (Z-AUC, a mean-centering transformation applied to each individual cell-line screened).
A general note: In ATP-based viability assays light output follows the ATP content of the culture.
Turning to `COc1cc2c(Oc3ccc4[nH]c(C)cc4c3F)ccnc2cc1OCC1(N)CC1`, the Potency was 8.33 µM (active).
On the same count and under the same terms, for `C[C@@H](O)[C@@H](C)Oc1nc(Nc2ccc(S(=N)(=O)C3CC3)cc2)ncc1C(F)(F)F` (stereo not given in full) the value was 14.8 µM (active); for `O=C(Nc1ncc(SCCN2CCCC2)s1)[C@]1(c2ccc(S(=O)(=O)C3CC3)cc2)C[C@H]1C1CCCCC1`, 11.8 µM (active).
For the compound `CCN1C(=O)N2Cc3cc(OC)cc(OC)c3[C@@H](C)C=C2C12CCN(Cc1cc(C)cc(C)c1)CC2`, the Potency is 29.5 µM (active).
Still for that read-out and setting: for `O=S(=O)(Nc1ccc(-c2cccnc2)c2cccnc12)c1cccc(C(F)(F)F)c1` the value was 7.42 µM (active); for `CCOC(=O)c1ccc(C#Cc2ccc3c(c2)C(C)(C)CCS3)nc1`, 0.662 µM (active); for `CN(C)CCOc1ccc(-c2nc(-c3ccc4c(c3)CC/C4=N\O)c(-c3ccncc3)[nH]2)cc1`, 16.6 µM (active).
In the case of `CC#Cc1cncc(-c2ccc3c(c2)[C@@]2(N=C(C)C(N)=N2)C2(CCC(OC)CC2)C3)c1` (stereo not given in full), the Potency is 18.6 µM (active).
On the same count and under the same terms, for `C[C@H](CN(C)C)Oc1nc(Nc2cc3cccc(Cl)c3cn2)cnc1C#N` the value was 1.86 µM (active); for `CNC(=O)[C@@H](NC(=O)[C@H](CC(C)C)[C@H](O)C(=O)NO)C(C)(C)C`, 16.6 µM (active).
On the same count and under the same terms, under `CN1CCN(C2CCC(n3cc(-c4ccc(Oc5ccccc5)cc4)c4c(N)ncnc43)CC2)CC1` (stereo not given) stands 0.235 µM (active).
For `CC(C)(C)NC(=O)c1cncn1C1CCN(c2ccc(-c3nnc(C(F)(F)F)o3)cn2)CC1`, the Potency was 5.25 µM (active).
The same measure, in the same setting: for `CC[C@H](Nc1ncnc2nc[nH]c12)c1oc2ccccc2c(=O)c1-c1cccc(F)c1` the value was 6.61 µM (active).
Regarding `CCn1c(N)c(C(=O)NC)c(=O)c2ccc(C#CC(C)(O)COC)nc21` (stereo not given), the Potency was 5.25 µM (active).
Same read-out and setting: under `Nc1nc(Nc2ccc3c(c2)CC[C@@H](N2CCCC2)CC3)nn1-c1cc2c(nn1)-c1ccccc1CCC2` stands 2.63 µM (active).
Still for that read-out and setting: under `CCN1CCN(Cc2ccc(NC(=O)Nc3ccc(Oc4cc(NC)ncn4)cc3)cc2C(F)(F)F)CC1` stands 0.0023 µM (active); under `CN1C/C=C/CCOc2cccc(c2)-c2ccnc(n2)Nc2cccc(c2)C1`, 0.417 µM (active).
Same read-out and setting: under `CCN1C(=O)CNc2ncc(-c3ccc(-c4ncn[nH]4)nc3C)nc21` stands 1.66 µM (active).
Turning to `O=C(CCCCCCC(=O)N/N=C/c1ccc(N(c2ccccc2)c2ccccc2)cc1)NO`, the Potency was 4.68 µM (active).
The same measure, in the same setting: for `CN(C)Cc1ccc(S(=O)(=O)n2ccc(/C=C/C(=O)NO)c2)cc1` the value was 2.35 µM (active); for `O=C(Nc1ccc(OC(F)(F)Cl)cc1)c1cnc(N2CC[C@@H](O)C2)c(-c2ccn[nH]2)c1`, 20.9 µM (active).
Consider `CCN1CCN(Cc2ccc(-c3cc4c(N[C@H](C)c5ccccc5)ncnc4[nH]3)cc2)CC1`, for which the Potency was 2.63 µM (active).
On the same count and under the same terms, under `N#CCC1(n2cc(-c3ncnc4[nH]ccc34)cn2)CN(C2CCN(C(=O)c3ccnc(C(F)(F)F)c3F)CC2)C1` stands 16.6 µM (active).
Still for that read-out and setting: under `Cc1cc(-c2ccc(CC(=O)Nc3ccc(-c4cccnc4)cc3)cc2)ccn1` stands 13.2 µM (active).
Take `C[C@H](NC(=O)CCC(F)(F)F)C(=O)N[C@@H]1C(=O)N(CCO)c2ncccc2-c2ccccc21`: the “viability, % of control” value is 110% (inactive).
On to `O=C(NO)c1ccc(C2=Nc3ccccc3Oc3ccccc32)cc1`, for which the Potency is 1.86 µM (active).
Same read-out and setting: under `C=CC(=O)Nc1cc2c(Nc3ccc(F)c(Cl)c3)ncnc2cc1C#CC(C)(C)N1CCN(C)CC1` stands 0.742 µM (active).
Still for that read-out and setting: for `C[C@@H](Oc1ccc2[nH]nc(/C=C/c3cnn(CCO)c3)c2c1)c1c(Cl)cncc1Cl` the value was 0.296 µM (active).
Still for that read-out and setting: for `COc1ccc(OC)c(-c2nnc3ccc(-c4ccc(OC)c(O[C@@H]5CCOC5)c4)nn23)c1` the value was 5.25 µM (active); for `CCCNC(=O)[C@H]1O[C@@H]1C(=O)N[C@H](C(=O)N1CCC[C@H]1C(=O)OC)C(C)CC` (stereo not given in full), 8.33 µM (active); for `Nc1nccc2c1ncn2[C@@H]1C=C(CO)[C@@H](O)[C@H]1O`, 0.166 µM (active).
Consider `CC1(C)OCCn2c1nc1c(N3CCOCC3)nc(-c3cnc(N)nc3)nc12`, for which the Potency is 0.934 µM (active).
For `O=C(O)/C(S)=C/c1ccc(I)cc1`, the “viability, % of control” value is 108% (inactive).
In the case of `Cn1cc(-c2cc(Oc3cc(F)c(NC(=O)C4(C(=O)Nc5ccccc5)CC4)cc3F)ccn2)cn1`, the Potency was 0.742 µM (active).
For `COC(=O)C1=C(C)NC(c2ncc(F)cc2F)=N[C@H]1c1ccc(F)cc1Cl`, the Potency was 18.6 µM (active).
Same read-out and setting: for `O=C(NCc1ccccc1)c1csc(Nc2ccncn2)n1` the value was 9.34 µM (active).
On to `O=C(/C=C/c1ccc(/C=C/C(=O)Nc2ccc(C3=NCCN3)cc2)cc1)Nc1ccc(C2=NCCN2)cc1`, for which the viability, % of control was 112% [at 5.12 µM] (inactive).
Regarding `CN[C@@H]1C[C@H]2O[C@@](C)([C@@H]1OC)n1c3ccccc3c3c4c(c5c6ccccc6n2c5c31)C(=O)N[C@H]4O`, the Potency was 0.0215 µM (active).
As for `COc1ccc(C2=N[C@H](c3ccc(Cl)cc3)[C@H](c3ccc(Cl)cc3)N2C(=O)N2CCNC(=O)C2)c(OC(C)C)c1`, the Potency is 23.5 µM (active).
On the same count and under the same terms, under `COc1ccc(CC2c3cc(OC)c(OC)cc3CC[N+]2(C)CCC(=O)OCCCCCOC(=O)CC[N+]2(C)CCc3cc(OC)c(OC)cc3C2Cc2ccc(OC)c(OC)c2)cc1OC` (stereo not given) stands 18.6 µM (active).
